# This excerpt belongs to a sample that is enriched for hits.
# TDP-43 tox inh: inhibitors of TDP-43 toxicity in yeast. yeast TDP-43 toxicity rescue, BacTiter-Glo growth, 24 h. Potency, µM (doses to about 46.1 µM), actives largely listed as activators. 45,000 compounds, 0.45% hits. AID 1347073; active = well fitted activation curve with a large enough effect; also: 0% is about no effect; nearly all actives have a fitted effect of over 55% in size
#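 TDP-43-expressing yeast, pregrown in raffinose, seeded at OD600 0.02 in galactose medium with compound for 24 hr at 30 deg C. Growth read by BacTiter-Glo luminescence, so rescue of toxicity appears as activation.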
# An asterisk follows results filed as active; i = inactive. Potency is read from the fitted curve at half-maximal effect.
SMILES,TDP-43 tox inh
COc1cc(C2c3c(oc4ccccc4c3=O)C(=O)N2c2ccccn2)cc(OC)c1OC (stereo not drawn),i
CCN(CC)c1cc(C)c2cc(NC(=O)c3ccccc3OC)ccc2n1,i
O=C(O)c1ccccc1C(=O)Nc1ccc(S(=O)(=O)N2CCCC2)cc1,i
CCc1ccc(OCC(=O)N(Cc2ccc(C)o2)C2CCS(=O)(=O)C2)cc1 (stereo not drawn),i
CC1CCN(S(=O)(=O)c2ccc3c(c2)CCN3C(=O)Nc2ccc(Br)cc2F)CC1,i
Cc1cc(C)c(S(=O)(=O)N2CCN(C(=O)c3cc4ccccc4o3)CC2)c(C)c1,i
Cc1cccc(OCCC(=O)Nc2ccc(F)c(Cl)c2)c1,12.6µM*
CCC(C)NC(=O)Cn1c(=O)n(CCCCCC(=O)NCc2ccccc2Cl)c(=O)c2sccc21 (stereo not drawn),i
c1ccc(-c2nc(N3CCOCC3)sc2-c2ccccc2)cc1,25.1µM*
COCc1cc(C)n(CC(=O)Nc2ccc(N3CCOCC3)c(Cl)c2)c(=O)c1C#N,i
Cc1cccc(C)c1OCCOC(=O)c1n[nH]c2ccccc12,14.1µM*
COc1ccc(NC(=O)CSc2nc3ccccc3nc2N2CCC(C)CC2)cc1,i
Cc1ccccc1-n1c(SCC(=O)Nc2ccc(Cl)cc2Cl)nc(O)cc1=O,i
Cc1c(/C=N\NC(=O)C2COc3ccccc3O2)c2ccccc2n1C (stereo not drawn),i
C/C(=N\Nc1cccc(C(=O)O)c1)c1ccc(Cl)s1,i
Cc1c2cnn(-c3ccccc3)c(=O)c2c(C)n1CC(=O)NCc1ccccc1Br,i
C/C(=N\Nc1ccc(C(=O)O)cc1)c1ccc2c(c1)Nc1ccccc1S2,11.2µM*
O=C(O)c1nn(CCOc2cccc(Br)c2)c(=O)c2ccccc12,17.8µM*
O=C(O)c1nn(CCOc2c(Cl)cccc2Cl)c(=O)c2ccccc12,i
Cc1ccc(NC(=O)Nc2ccc(F)c(Cl)c2)cc1,i
Cc1ccc(-c2csc3ncnc(NS(=O)(=O)c4ccc(Cl)cc4)c23)cc1,i
O=C(O)c1ccc(NC(=S)NC(=O)c2ccc(-c3ccccc3)cc2)cc1,12.6µM*
O=C(O)c1ccccc1C(=O)Nc1ccc(Oc2ccc3ccccc3c2)cc1,22.4µM*
COCc1cccc(-c2csc(C(C)(NC(C)=O)c3ccccc3)n2)c1 (stereo not drawn),i
Cc1cc2nc(-c3ccc(NC(=O)c4ccccc4F)cc3)oc2cc1C,i
SMILES,TDP-43 tox inh
OC(CNc1ncnc2sccc12)c1ccccc1 (stereo not drawn),i
O=C(Nc1ccc(C(=O)O)cc1)/C(=C\c1ccccc1)NC(=O)c1ccccc1,i
CCCCOC(=O)/C=C/c1ccc(OC(=O)OC)c(OC(=O)OC)c1,i
Cn1c(SCC(=O)Nc2ccccc2)nnc1C(F)(F)F,i
Fc1ccc(-c2csc(N3CCOCC3)n2)cc1,i
COc1ccc(Cl)cc1C(=O)OCC(=O)NC1CCCC(C)C1C (stereo not drawn),17.8µM*
COc1ccc(NC(=O)CCS(=O)(=O)c2ccc3c(c2)n(C)c(=O)c(=O)n3C)cc1Cl,i
COc1ccc(Cl)cc1C(=O)OCC(=O)N1CCCC(C)C1 (stereo not drawn),i
Cc1cccc(CCNC(=O)CCc2c(C)nc3c4c(C)cc(C)nc4nn3c2C)c1,i
CCCS(=O)(=O)Nc1cc(-c2cn3ccc(C)cc3n2)ccc1C,i
COc1ccc(Br)cc1C(=O)NC(=S)Nc1ccc2[nH]c(=O)[nH]c2c1,i
Cc1onc(-c2ccccc2)c1C(=O)N1CCN(S(=O)(=O)c2ccccc2Br)CC1,i
CC1=C(C(=O)N2CCN(c3cccc(C)c3C)CC2)C2(CCCCC2)OC1=O,i
Cc1ccc(CSc2nnc(-c3ccco3)o2)cc1,12.6µM*
CCCSc1ncc(Cl)c(C(=O)Nc2ccc(S(=O)(=O)N3CCCC(C)C3)cc2)n1 (stereo not drawn),i
CCN(Cc1ccccc1)C(=O)COC(=O)c1n[nH]c2ccccc12,i
Cc1cc(C)n(-c2nc3ccccc3nc2Nc2ccc(Cl)cc2Cl)n1,i
CCOC(=O)CNC(=O)N1CCc2cc(S(=O)(=O)N3CCC(C)CC3)ccc21,i
COc1ccc(NS(=O)(=O)c2cc(NC(=O)COc3ccccc3)ccc2N2CCOCC2)cc1,i
COc1cccc(NC(=O)c2cccc(C)c2[N+](=O)[O-])c1,i
O=C(COC(=O)c1n[nH]c2ccccc12)Nc1ccccc1F,i
CCOc1ccccc1NC(=O)CN(C)S(=O)(=O)c1ccc2nc(C)sc2c1,i
C/C(=N\Nc1ccc(Cl)c(C(=O)O)c1)c1cccc2ccccc12,i
Cc1ccc(C)n1-c1nnc(N2CCCC(C(=O)NCc3ccccc3)C2)s1 (stereo not drawn),i
O=C(N/N=C\c1cccc([N+](=O)[O-])c1O)C1COc2ccccc2O1 (stereo not drawn),10µM*
SMILES,TDP-43 tox inh
CC(=O)c1c(C)[nH]c(C(=O)CSc2nnc(-c3ccco3)o2)c1C,i
COC(=O)c1cc2oc3ccccc3c2n1Cc1cc(C)ccc1C,i
Nn1c(SCc2cccc(Oc3ccccc3)c2)nnc1C(F)(F)F,12.6µM*
COc1cc(/C=C/C(=O)OC(C)C(=O)Nc2ccc(Cl)cn2)ccc1OC(F)F (stereo not drawn),i
CCn1c(C)nc2cc(C(=O)N/N=C/c3cccc(OC)c3O)ccc21,i
COc1ccc(NC(=O)Cn2c(=O)oc3cc(S(=O)(=O)N4CCCC4)ccc32)cc1OC,i
COc1cc(C(=O)NCC(=O)N/N=C/c2cccnc2)cc(OC)c1OC,i
COc1ccc(Br)cc1C(=O)Nc1ccc(N2CCCC2)cc1,i
COc1cccc(N2CCN(C(=O)c3ccc(CS(=O)c4ccc(C)cc4)o3)CC2)c1 (stereo not drawn),i
Cc1ccccc1S(=O)Cc1ccc(C(=O)N2CCN(c3cccc(C)c3C)CC2)o1 (stereo not drawn),20µM*
CC(=O)c1ccc(C(=O)N2CCc3c([nH]c4ccccc34)C2c2cccc(C)n2)s1 (stereo not drawn),12.6µM*
COC(=O)c1cc2sc(C)cc2n1Cc1nc(-c2ccc(C)cc2)oc1C,i
Cc1ccc(CN(C(=O)COc2ccc(Cl)c(C)c2)C2CCS(=O)(=O)C2)o1 (stereo not drawn),i
CN(C)C(CNc1ncnc2sccc12)c1ccccc1 (stereo not drawn),i
Cc1ccc(OCCC(=O)Nc2ccc(F)c(F)c2)cc1,i
Cc1cccc(C2c3[nH]c4ccccc4c3CCN2Cc2ccc(C)s2)n1 (stereo not drawn),i
Cc1cccc(C2c3[nH]c4ccccc4c3CCN2C(=O)Cc2n[nH]c(C)n2)n1 (stereo not drawn),i
Fc1ccc(-c2csc3ncnc(Cl)c23)cc1,14.1µM*
CCOc1ccc(OCC)c(Nc2nc3ccc(Cl)cc3n3cnnc23)c1,i
CCC(C)c1ccc(O)c(NC(=S)NC(=O)c2cccnc2)c1 (stereo not drawn),10µM*
Cc1cc(C(=O)N/N=C/c2sc(N3CCOCC3)nc2-c2ccccc2)c(C)o1,i
CC(=O)c1ccc(NC(=O)CSc2nnc(-c3ccco3)o2)cc1,i
CC1CCC(NC(=O)c2ccc3c(c2)N(Cc2ccccc2)C(=O)c2ccccc2S3(=O)=O)CC1 (stereo not drawn),i
Cc1ccc(C(=O)N2CCN(S(=O)(=O)c3cc(Br)ccc3Br)CC2)o1,14.1µM*

# Screening results (PubChem BioAssay)
